Screens: PubChem, National Center for Advancing Translational Sciences (NCATS)
Many of the other results were omitted from the sample, so hits are more common in it than they were.
HT1080 IDH1KD tx: kills HT-1080 cells with IDH1 knockdown | Potency, µM (series often up to 46.1 µM), without a hit: at the top dose activity, negative = toxicity, actives largely listed as cytotoxic | HT-1080 IDH1 knockdown viability, ATP luminescence, 48 h | actives 2% (n = 360,000) | AID 686971;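 further: potency means the concentration at half of the fitted maximal effect; 0% = DMSO wells and -100% = cell-free medium wells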
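IDH1KD HT-1080 cells, 750/well, RPMI + 5% FBS; compound pinned after 2 h settling; 48 h, 37 °C; CellTiter-Glo luminescence; % activity normalised to DMSO and no-cell wells; curves fitted, classed by r2 and efficacy.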
HT1080NT lethal: kills 2HG-producing HT-1080-NT fibrosarcoma cells; HT-1080-NT fibrosarcoma viability, CellTiter-Glo ATP luminescence, 48 h; Potency, µM (highest dose often 46.1 µM), for inactives: at the top dose activity, negative = less viability, hits mostly cytotoxic; actives 1.6% (n = 360,000); AID 686970;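 further: NT is the 2HG producing partner of a matched IDH1 knockdown line; potency means the concentration at half of the fitted maximal effect; 0% = DMSO-treated cells and -100% = media-only wells without cells; nearly all actives have a fitted effect of over 55% in size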
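A 48-hour cytotoxicity screen used HT-1080-NT cells plated 2 hours before compound delivery. ATP-based CellTiter-Glo luminescence measured viability, normalized to DMSO and no-cell controls.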
DT40 TDP1 no CPT: qHTS for Inhibitors of human tyrosyl-DNA phosphodiesterase 1 (TDP1): qHTS in cells in absence of CPT; Potency, µM (top dose mostly 46.2 µM), without a hit: at the highest dose activity change, negative = growth inhibition, hits mostly inhibitors; actives 15% (n = 420,000); DT40 Tdp1-/- hTDP1 cells, no CPT, ATP luminescence, 48 h; AID 686978, 2013; further: potency means the concentration at half of the fitted maximal effect; nearly all actives have a fitted effect of over 55% in size
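Chicken DT40 Tdp1-/- cells complemented with human TDP1, screened without camptothecin (DMSO vehicle only), 400 cells/well. Compounds pin-transferred, cells incubated at 37 °C for at least 48 hr. Growth read as ATP-dependent luminescence (CellTiter-Glo, 30 min at RT).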
ALOX12 inh: ALOX12 (human) lipoxygenase inhibition; P18054; purified 12hLO, xylenol orange hydroperoxide absorbance; Potency, µM (highest dose often 108 µM), for the others: top-dose activity change, negative = inhibition, hits mostly inhibitors; actives 1.1% (n = 580,000); AID 1671190; further: potency means the concentration at half of the fitted maximal effect
Target sequence (P18054 whole entry, looked up): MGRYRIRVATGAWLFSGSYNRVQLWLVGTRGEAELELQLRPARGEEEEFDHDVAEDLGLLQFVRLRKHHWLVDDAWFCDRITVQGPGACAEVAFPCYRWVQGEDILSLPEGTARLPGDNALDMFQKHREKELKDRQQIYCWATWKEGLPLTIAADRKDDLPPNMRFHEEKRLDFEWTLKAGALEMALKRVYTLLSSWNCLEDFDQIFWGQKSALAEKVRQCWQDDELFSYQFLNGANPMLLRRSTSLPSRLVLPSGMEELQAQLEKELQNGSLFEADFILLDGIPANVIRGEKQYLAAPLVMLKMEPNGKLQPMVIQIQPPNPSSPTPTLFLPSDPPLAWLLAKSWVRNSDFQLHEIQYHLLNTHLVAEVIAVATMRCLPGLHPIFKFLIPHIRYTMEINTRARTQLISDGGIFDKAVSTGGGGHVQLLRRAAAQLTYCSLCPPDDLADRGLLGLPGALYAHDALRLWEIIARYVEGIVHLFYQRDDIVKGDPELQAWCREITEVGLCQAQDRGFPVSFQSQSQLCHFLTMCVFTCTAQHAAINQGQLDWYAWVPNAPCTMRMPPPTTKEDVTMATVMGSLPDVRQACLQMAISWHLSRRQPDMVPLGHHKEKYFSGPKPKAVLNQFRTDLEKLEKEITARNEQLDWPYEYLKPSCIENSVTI
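Purified human 12hLO (150 nM final) in 25 mM Hepes, 0.01% Triton X-100, pH 7.0 was preincubated 15 min at room temperature with compound. Then 40 uM arachidonic acid was added, 30 min. Hydroperoxide was read by Fe-XO absorbance ratio 573/405 nm.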
TDP1 cell CPT: growth inhibition of DT40 Tdp1-/-;hTDP1 cells with camptothecin (screen for TDP1 inhibitors). actives 12% (n = 420,000). Potency, µM (doses to about 46.2 µM), without a hit: at the top dose activity change, negative = growth inhibition, usual class: inhibitors. chicken DT40 Tdp1-/-;hTDP1 cells + 20 nM CPT, ATP luminescence, 48 h. AID 686979; further: potency means the concentration at half of the fitted maximal effect; nearly all actives have a fitted effect of over 55% in size
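Chicken DT40 Tdp1-/- cells stably complemented with human TDP1 were seeded at 400 cells/well in medium containing 20 nM camptothecin, exposed to pin-transferred compounds, and grown at 37 °C for at least 48 hr. Viability was read as ATP luminescence.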
IL-1B inflam inh: inflammasome signaling inhibition, IL-1 beta readout. activity change, % at 57.5 µM. actives 4.7% (n = 360,000). THP-1 LPS/ATP IL-1B secretion, AlphaLISA, 16 h; stronger effect = lower value; in the data active means activity change below about -50%; inconclusive means mostly about -30% to -49%
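THP-1 cells pretreated 1 hr with compounds (up to 57.5 uM final), then stimulated with LPS (250 ng/mL final) plus ATP (1.25 mM final); secreted IL-1B measured by AlphaLISA after 16 hr, decreased signal indicating inhibition.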
* hit, by the source's call; [ ] = remark or other dose. Unless noted, the call rests on the fitted dose curve; in most records, active means well fitted curve in the direction sought with a large enough effect; inconclusive means small, poorly fitted or top-dose-only effect, or another doubt; inactive means no such curve, though single readings can be large; an effect the other way counts as inactive or inconclusive. Unless noted, on the % scale 0 is the no-effect control and ±100 the full control effect.

COc1cccc(CN2CCCCCCNC(=O)CC2c2ccccc2)c1OC (stereo not given) was read as ALOX12 inh -15.5%.
COc1ccc(NC(=O)Nc2cc(C)ccc2OC)cc1 was read as HT1080 IDH1KD tx -0.4%, HT1080NT lethal 9.8%, DT40 TDP1 no CPT -16.8%, ALOX12 inh -1.7%, TDP1 cell CPT -17.0% and IL-1B inflam inh -16.3.
CC(C)(C)C1CCc2nc(NC(=O)Cc3ccccc3)sc2C1 (stereo not given) was read as DT40 TDP1 no CPT inconclusive, ALOX12 inh 0.0% and TDP1 cell CPT inconclusive.
Screening Cc1ccc(C)c(C(=O)C(C)Sc2nc3nn(-c4ccccc4)c(=O)c-3c3n2CCCCC3)c1 (stereo not given) returned HT1080 IDH1KD tx 8.6%, HT1080NT lethal 8.5%, DT40 TDP1 no CPT 20.6µM*, ALOX12 inh 0.0%, TDP1 cell CPT inconclusive and IL-1B inflam inh 0.0.
CC(C)c1noc(CN2CCN(CCOc3ccc(Cl)cc3)CC2)n1 was read as ALOX12 inh -19.6%.
Screening CCNC(=O)COC(=O)C1C(C(=O)OCC)=C(C)NC(C)=C1C(=O)OCC returned HT1080 IDH1KD tx 13.6%, HT1080NT lethal 16.0%, DT40 TDP1 no CPT 0.1%, ALOX12 inh 0.0%, TDP1 cell CPT 0.5% and IL-1B inflam inh 0.0.
Screening CCSc1nc(-c2ccccc2)c(C#N)c(=O)[nH]1 returned HT1080 IDH1KD tx -2.1%[9.24 µM], HT1080NT lethal -8.7%, DT40 TDP1 no CPT 1.5%, ALOX12 inh -10.7%, TDP1 cell CPT 4.5% and IL-1B inflam inh 21.9.
`COc1ccccc1NC(=O)Nc1nc(C(C)(C)C)cs1` gave HT1080 IDH1KD tx -27.8%, HT1080NT lethal inconclusive, DT40 TDP1 no CPT -22.9%, ALOX12 inh -0.5%, TDP1 cell CPT 16.4µM* and IL-1B inflam inh -83.1*.
`COc1ccc(Nc2c(CCc3ccccc3)nc3nc(C)cc(C)n23)cc1` gave HT1080 IDH1KD tx inconclusive, HT1080NT lethal inconclusive, DT40 TDP1 no CPT 13µM*, ALOX12 inh 17.8%, TDP1 cell CPT 18.4µM* and IL-1B inflam inh -8.2.
Screening CCOC(=O)[C@H]1[C@H]2COc3ccccc3[C@@H]2N2C(=O)c3cc(Br)ccc3NC(=O)[C@@]12C returned HT1080 IDH1KD tx -1.2%, HT1080NT lethal 0.3%, DT40 TDP1 no CPT -3.3%, ALOX12 inh -5.7%, TDP1 cell CPT -15.4% and IL-1B inflam inh inconclusive.
Screening Cc1c(C(=O)NCc2ccc(Cl)c(Cl)c2)sc(=O)n1Cc1cccc(F)c1 returned HT1080 IDH1KD tx inconclusive, HT1080NT lethal inconclusive, DT40 TDP1 no CPT inconclusive, ALOX12 inh -10.8%, TDP1 cell CPT inconclusive and IL-1B inflam inh inconclusive.
Screening O=c1[nH]c(C2CCN(S(=O)(=O)c3ccccc3C(F)(F)F)CC2)nc2c1nnn2Cc1ccccc1 returned HT1080 IDH1KD tx inconclusive, HT1080NT lethal inconclusive, DT40 TDP1 no CPT inconclusive, ALOX12 inh -21.6%, TDP1 cell CPT inconclusive and IL-1B inflam inh -50.7*.
`C=CCOc1ccccc1N` gave ALOX12 inh 5.62µM*.
For Cc1cccc2sc(NNC(=O)c3ccc4c(c3)OCCO4)nc12 the results were HT1080 IDH1KD tx -3.2%, HT1080NT lethal -10.6%, DT40 TDP1 no CPT inconclusive, ALOX12 inh inconclusive, TDP1 cell CPT inconclusive and IL-1B inflam inh -3.4.
Screening COc1cccc(C2C(C#N)=C(N)OC3=C2C(=O)CC(C)(C)C3)c1 (stereo not given) returned ALOX12 inh 12.0%.
`COc1cc(/C=C/c2nc(C#N)c(N3CCCCC3)o2)cc(OC)c1OC` gave DT40 TDP1 no CPT 7.31µM*, ALOX12 inh -22.9% and TDP1 cell CPT 8.2µM*.
Screening CN(Cc1ccc(F)cc1)Cc1nc(-c2ccccc2)no1 returned HT1080 IDH1KD tx 1.0%, HT1080NT lethal -1.4%, DT40 TDP1 no CPT -6.2%, ALOX12 inh -2.5%, TDP1 cell CPT 14.7% and IL-1B inflam inh 0.1.
`COc1cc2c(cc1OC)C(c1ccc(F)cc1)N(c1cccc(C#N)c1)C(=O)C2` (stereo not given) gave DT40 TDP1 no CPT inconclusive, ALOX12 inh -17.9% and TDP1 cell CPT 14.6µM*.
For COCCCNC(=O)C[C@H]1C[C@H](C(=O)N2CCCCC2)[C@@]2(CCc3ccccc3)c3[nH]c4ccc(Cl)cc4c3CCN2C1=O the results were HT1080 IDH1KD tx 4.1%, HT1080NT lethal 7.0%, DT40 TDP1 no CPT 4.61µM*, ALOX12 inh 18.6%, TDP1 cell CPT 8.2µM* and IL-1B inflam inh -17.4.
O=C(CCCc1c[nH]c2ccccc12)NCCc1c[nH]c2ccccc12 was read as HT1080 IDH1KD tx -21.4%, HT1080NT lethal -19.9%, DT40 TDP1 no CPT 16.4µM*, ALOX12 inh -2.9%, TDP1 cell CPT inconclusive and IL-1B inflam inh inconclusive.
CCc1ccc(NC(=S)N(Cc2ccc(Cl)cc2)Cc2ccc(C(=O)O)cc2)cc1 was read as HT1080 IDH1KD tx -15.3%, HT1080NT lethal -9.3%, DT40 TDP1 no CPT -6.1%, ALOX12 inh 39.8µM*, TDP1 cell CPT -2.8% and IL-1B inflam inh -16.0.
For Cc1ccc(Cn2c(-c3nonc3N)nc3ccccc32)cc1 the results were HT1080 IDH1KD tx -7.3%, HT1080NT lethal -7.1%, DT40 TDP1 no CPT -23.3%, ALOX12 inh 5.4%, TDP1 cell CPT -10.0% and IL-1B inflam inh 12.3.
C=C1C(=O)[C@]23C[C@H]1CCC2[C@]1(C)CCC[C@@](C)(C(=O)O)C1C[C@@H]3O (stereo not given in full) was read as HT1080 IDH1KD tx 2.31µM*, HT1080NT lethal 4.11µM*, DT40 TDP1 no CPT 1.64µM*, ALOX12 inh -2.3%, TDP1 cell CPT 1.46µM* and IL-1B inflam inh -121.4*.
`Cc1ccnc(NC(=O)c2ccc([N+](=O)[O-])s2)c1` gave HT1080 IDH1KD tx inconclusive, HT1080NT lethal inconclusive, DT40 TDP1 no CPT inconclusive, ALOX12 inh inconclusive, TDP1 cell CPT 16.4µM* and IL-1B inflam inh -11.4.
O=C(Cc1ccc(-n2c(=O)[nH]c3ccsc3c2=O)cc1)N1CCN(c2ccc(Cl)cc2)CC1 was read as HT1080 IDH1KD tx -8.8%, HT1080NT lethal -13.4%, DT40 TDP1 no CPT inconclusive, ALOX12 inh -9.5%, TDP1 cell CPT inconclusive and IL-1B inflam inh -75.2*.
O=C(Nc1ncccc1O)c1ccc2c(c1)OCO2 was read as HT1080 IDH1KD tx -19.8%, HT1080NT lethal -32.8%, DT40 TDP1 no CPT 16.4µM*, ALOX12 inh inconclusive, TDP1 cell CPT inconclusive and IL-1B inflam inh 26.6.
